The source of these data is PubChem BioAssay (NCATS).

Experiment [1] deals with Cytochrome P450 3A4 (Homo sapiens) (UniProt P08684). The experiment is described as follows: qHTS Assay for Inhibitors and Substrates of Cytochrome P450 3A4 (AID 884). Further: nearly all actives have a fitted effect of over 50% in size. Further: potency means the concentration at half of the fitted maximal effect. On activity change, negative = inhibition: on the % scale 0 is the no-effect control and ±100 the full control effect. In outline:
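Luminescent readout of luciferin produced by CYP3A4 (20 nM) dealkylation of Luciferin-PPXE, 25 uM (its KM). NADPH-driven reaction ran 60 min at RT after 10 min compound preincubation; data scaled to 57 uM ketoconazole as 100% inhibition.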

For experiment [2] the target is unchanged. Briefly: qHTS Assay for Activators of Cytochrome P450 3A4 (AID 885). Further: nearly all actives have a fitted effect of over 65% in size. Further: potency means the concentration at half of the fitted maximal effect. In outline:
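Activators are scored by enhanced luminescence from CYP3A4 conversion of luciferin-PPXE (25uM, equal to KM) to luciferin, after 60 min at RT with an NADPH-regenerating system.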

Experiment [3] in a line: qHTS Assay for Lipid Storage Modulators (AID 1519; calls by dose curve; on activity change, negative = inhibition: on the % scale 0 is the no-effect control and ±100 the full control effect). The settings on record: Drosophila S3 cells, BODIPY lipid droplet/cell ratio, laser cytometry, cells loaded with oleic acid; for activity change, negative = inhibition: at 57.5 µM (top of the series). The method, boiled down: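 Cells seeded at 5,000 per well were treated with compounds over a concentration series and loaded with oleic acid (400 uM, as added). Lipid droplet fluorescence (488 nm excitation, 500-530 nm channel) was read by laser-scanning cytometry and normalized to 20 uM Triacsin C.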

Experiment [4] has as its target Ubiquitin carboxyl-terminal hydrolase 1 (Homo sapiens) (UniProt O94782). Briefly: Inhibitors of USP1/UAF1: Pilot qHTS (AID 504865).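 Further: rhodamine fluorescence freed from ubiquitin-rhodamine substrate followed over time; top concentration of the series differs between compounds; on the % scale 0 is the no-effect control and ±100 the full control effect; nearly all actives have a fitted effect of over 35% in size.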 In outline: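 In 50mM HEPES pH 7.8 containing 0.5mM EDTA, 1mM TCEP, 0.1 mg/ml BSA and 0.01% Tween-20, 1nM USP1/UAF1 is exposed to compound for 15 min, then Ub-Rho (150nM final) is added and fluorescence is read over time.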
For experiment [5], the target named is DNA dC->dU-editing enzyme APOBEC-3G (Homo sapiens) (UniProt Q9HC16). Briefly: qHTS for inhibitors of Vif-A3G interactions: Validation (AID 588379). Further: 0% is about no effect. The method, boiled down: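 Yellow fluorescence (Ex 488, Em 500-530) of Vif-coexpressing HeLa A3G-eYFP cells, scanned by Acumen cytometer, reports blocked A3G degradation. Cells plated at 700/well overnight at 37 deg C before compound addition, then a further overnight compound incubation at 37 deg C.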
Chain of DNA dC->dU-editing enzyme APOBEC-3G (Homo sapiens) (Q9HC16 whole entry, looked up): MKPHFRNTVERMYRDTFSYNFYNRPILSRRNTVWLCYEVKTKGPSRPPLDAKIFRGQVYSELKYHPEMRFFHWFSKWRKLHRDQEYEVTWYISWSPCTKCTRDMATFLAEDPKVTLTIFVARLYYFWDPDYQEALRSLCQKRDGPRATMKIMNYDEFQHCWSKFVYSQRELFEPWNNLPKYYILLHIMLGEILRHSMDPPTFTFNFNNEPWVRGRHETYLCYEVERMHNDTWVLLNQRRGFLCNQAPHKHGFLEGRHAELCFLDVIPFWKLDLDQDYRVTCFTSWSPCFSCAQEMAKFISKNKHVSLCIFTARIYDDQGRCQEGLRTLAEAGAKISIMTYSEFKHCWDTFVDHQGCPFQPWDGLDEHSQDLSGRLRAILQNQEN

Experiment [6] can be described thus: Confirmation and Secondary Assay for Modulators of Hemoglobin Beta Chain Splicing at IVS2 654 locus (AID 910).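 Further: HeLa cells stably carrying EGFP split by mutant beta-globin IVS2-654 intron; per-well total GFP intensity by laser scanning cytometry after 2-day treatment; % of control where 0% means no effect.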 In outline:
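Readout: per-well total peak green fluorescence (488 nm ex, 500–520 nm em) from objects 5–250 µm, reflecting correct splicing of an EGFP-654 reporter. Compounds were applied for 2 days at 37 °C to overnight-plated HeLa EGFP-654 cells; controls were DMSO and 500 nM IVS2-654 PNA.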

A short description of experiment [7]: Confirmation and Secondary Assay for Modulators of Hemoglobin Beta Chain Splicing at IVS2 705 locus (AID 930).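 Further: HeLa cells stably expressing the EGFP-705 splicing reporter; GFP fluorescence per well restored by corrected splicing of the IVS2-705 intron in EGFP; % of control where 0% means no effect.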 In outline: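 HeLa IVS2-705 EGFP reporter cells, 500/well, compound 2 d at 37C; correct splicing yields fluorescent EGFP. Control: 500 nM antisense PNA. Read-out: total peak GFP intensity.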
The mark [8] stands for this setting: measured here: cell count channel max response.
[9] abbreviates: measured here: lipid channel max response.

Values joined by “and” are separate entries in the source; they are usually repeats but may differ in a detail not shown here. Equal entries are not always repeated. Inconclusive results are not listed. Active and inactive are the calls of the source. Unless noted, the call rests on the fitted dose curve; in most records, active means well fitted curve in the direction sought with a large enough effect; inconclusive means small, poorly fitted or top-dose-only effect, or another doubt; inactive means no such curve, though single readings can be large; an effect the other way counts as inactive or inconclusive.

Chain of Cytochrome P450 3A4 (Homo sapiens) (P08684 whole entry, looked up): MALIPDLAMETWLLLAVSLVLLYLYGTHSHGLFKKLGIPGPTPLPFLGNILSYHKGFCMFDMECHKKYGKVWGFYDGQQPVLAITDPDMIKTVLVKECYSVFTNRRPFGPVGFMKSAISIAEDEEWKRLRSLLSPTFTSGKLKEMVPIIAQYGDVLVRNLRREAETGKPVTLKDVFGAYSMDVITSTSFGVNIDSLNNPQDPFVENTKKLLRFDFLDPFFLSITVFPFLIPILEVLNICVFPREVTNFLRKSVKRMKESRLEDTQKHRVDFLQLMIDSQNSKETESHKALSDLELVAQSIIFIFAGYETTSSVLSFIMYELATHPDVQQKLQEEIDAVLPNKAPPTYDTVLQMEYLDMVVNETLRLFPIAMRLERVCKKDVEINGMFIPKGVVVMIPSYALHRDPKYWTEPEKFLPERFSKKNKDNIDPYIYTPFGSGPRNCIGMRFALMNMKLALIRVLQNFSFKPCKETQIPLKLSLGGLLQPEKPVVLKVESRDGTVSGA
Chain of Ubiquitin carboxyl-terminal hydrolase 1 (Homo sapiens) (O94782 whole entry, looked up): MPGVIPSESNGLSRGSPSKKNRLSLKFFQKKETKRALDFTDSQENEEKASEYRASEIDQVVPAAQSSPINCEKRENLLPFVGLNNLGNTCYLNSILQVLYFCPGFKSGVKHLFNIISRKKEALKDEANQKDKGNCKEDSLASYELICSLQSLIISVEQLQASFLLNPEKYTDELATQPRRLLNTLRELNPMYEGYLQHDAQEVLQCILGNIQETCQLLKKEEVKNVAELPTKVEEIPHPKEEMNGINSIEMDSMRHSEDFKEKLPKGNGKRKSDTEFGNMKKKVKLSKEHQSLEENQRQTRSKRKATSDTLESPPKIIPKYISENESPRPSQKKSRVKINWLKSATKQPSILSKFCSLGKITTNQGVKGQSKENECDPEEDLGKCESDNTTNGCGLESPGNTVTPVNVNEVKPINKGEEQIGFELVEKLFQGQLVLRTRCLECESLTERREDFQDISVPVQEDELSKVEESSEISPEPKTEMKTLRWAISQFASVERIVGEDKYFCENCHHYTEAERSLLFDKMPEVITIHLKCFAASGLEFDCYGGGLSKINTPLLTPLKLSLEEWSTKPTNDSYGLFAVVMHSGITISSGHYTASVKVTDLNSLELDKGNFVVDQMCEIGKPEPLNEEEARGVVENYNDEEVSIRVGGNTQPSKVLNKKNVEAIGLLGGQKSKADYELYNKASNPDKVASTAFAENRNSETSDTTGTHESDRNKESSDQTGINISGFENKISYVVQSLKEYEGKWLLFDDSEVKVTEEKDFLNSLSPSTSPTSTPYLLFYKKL

Take `CC[C@H](C)[C@H](NC(=O)OCC1c2ccccc2-c2ccccc21)C(=O)O`: the Potency in experiment [1] was 31.6 µM (active). In addition, the Potency entry in experiment [2] and in experiment [4] was “inactive” each time. In addition, the activity change, negative = inhibition in experiment [3] is -4.14% (inactive). Besides, the max response was 1.47% in experiment [3] (setting [8]) and -2.84% in experiment [3] (setting [9]). For the same compound, the compound was classed as inactive in experiment [5].
In the case of `C=C1CCC(O)C/C1=C/C=C1\CCC[C@@]2(C)C(C(C)/C=C/C(C)C(C)C)CC[C@@H]12` (some centres undefined), the Potency entry in experiment [1], in experiment [6] and in experiment [4] was “inactive” throughout. The activity change, negative = inhibition in experiment [3] was 14.3% (inactive). The max response in experiment [3] (setting [8]) came out at 33.4%; in experiment [3] (setting [9]) it was 55.4%.
In the case of `O=c1cc(-c2ccc(O)c(O)c2)oc2ccccc12`, in experiment [1], the Potency is 15.8 µM (active). For the same compound, the Potency entry in experiment [2], in experiment [6], in experiment [7] and in experiment [4] was “inactive” throughout. Also, the activity change, negative = inhibition in experiment [3] is 2.38% (inactive). The max response is -4.12% in experiment [3] (setting [8]) and 2.75% in experiment [3] (setting [9]).
With `COc1cc2c(cc1O)C(Cc1ccc(O)cc1)N(C)CC2` (centres undefined), the Potency result in experiment [1], in experiment [6] and in experiment [4] was “inactive” in each case. The activity change, negative = inhibition in experiment [3] was 2.46% (inactive). Besides, the max response worked out at 13.5% in experiment [3] (setting [8]) and 17.7% in experiment [3] (setting [9]).
Turning to `CC(=O)OCC1OC(n2cnc3c(Cl)nc(Cl)nc32)C(OC(C)=O)C1OC(C)=O` (centres undefined), the Potency entry in experiment [1], in experiment [6] and in experiment [4] was “inactive” each time. Further, in experiment [3], the activity change, negative = inhibition was -4.18% (inactive). The max response in experiment [3] (setting [8]) stood at 15.8%; in experiment [3] (setting [9]), 12.7%.
For the compound `Nc1nc2c(ncn2C2OC(CO)CC2O)c(=O)[nH]1` (centres undefined), the Potency result in experiment [1], in experiment [6], in experiment [7] and in experiment [4] was “inactive” in each case. The activity change, negative = inhibition in experiment [3] was 6.37% (inactive). In addition, the max response was 3.55% in experiment [3] (setting [8]) and 10.6% in experiment [3] (setting [9]).
With `CNc1ccccc1C(=O)N1CCc2c([nH]c3ccccc23)C1=O`, the Potency in experiment [1] is 1 µM (active). Also, the Potency entry in experiment [2], in experiment [6], in experiment [7] and in experiment [4] was “inactive” throughout. Also, the activity change, negative = inhibition in experiment [3] is 8.02% (inactive). Also, the max response in experiment [3] (setting [8]) stood at 12.5%; in experiment [3] (setting [9]), 25.5%.
On to `CCCC(NC(C)C(=O)N1C(C(=O)O)CC2CCCCC21)C(=O)OCC` (centres undefined), for which the Potency result in experiment [1], in experiment [6] and in experiment [4] was “inactive” throughout. The activity change, negative = inhibition in experiment [3] is 9% (inactive). Further, the max response is 4.3% in experiment [3] (setting [8]) and 11.7% in experiment [3] (setting [9]).
As for `COc1ccc2c(c1)OCC(Cc1ccc(OC)c(OC)c1)C2O` (centres undefined), in experiment [1], the Potency was 7.94 µM (active) and 12.6 µM (active). Moreover, the Potency entry in experiment [2], in experiment [6], in experiment [7] and in experiment [4] was “inactive” throughout. Besides, the activity change, negative = inhibition in experiment [3] was 6.38% (inactive). In addition, the values for the max response in experiment [3] (setting [8]) and in experiment [3] (setting [9]) were 8.42% and 15.9%, respectively.
Take `CC(=O)OCC(=O)C1CCC2C3CCC4=CC(=O)CC[C@@]4(C)C3CC[C@]12C` (some centres undefined): the Potency result in experiment [1], in experiment [6], in experiment [7] and in experiment [4] was “inactive” each time. Moreover, in experiment [2], the Potency was 3.16 µM (active). Further, in experiment [3], the activity change, negative = inhibition was 5.85% (inactive). The max response in experiment [3] (setting [8]) is 5.1%; in experiment [3] (setting [9]) it was 13.2%.
With `CC1CCC2(C(=O)O)CCC3(C)C(=CCC4C3(C)CCC3[C@@]4(C)CC(O)C(O)[C@@]3(C)CO)C2C1C` (some centres undefined), the Potency result in experiment [1], in experiment [6] and in experiment [4] was “inactive” in each case. Further, the activity change, negative = inhibition in experiment [3] was 3.5% (inactive). The max response in experiment [3] (setting [8]) was determined as 22.9%; in experiment [3] (setting [9]), 33.5%.
`Nc1nc2c(nc(Br)n2C2OC(CO)C(O)C2O)c(=O)[nH]1` (centres undefined): the Potency entry in experiment [1], in experiment [6] and in experiment [4] was “inactive” in each case. Further, the activity change, negative = inhibition in experiment [3] is 2.67% (inactive). In addition, the max response in experiment [3] (setting [8]) is 15.6%; in experiment [3] (setting [9]) it was 18.1%.
Turning to `COC1C[C@@H](O[C@@H]2C(C)C(=O)OC(C)C(C)C(O)C(C)C(=O)[C@@]3(CO3)CC(C)C(OC3OC(C)CC(N(C)C)C3O)C2C)OC(C)[C@@H]1O` (some centres undefined), the Potency in experiment [1] was 6.31 µM (active). The Potency result in experiment [2], in experiment [6], in experiment [7] and in experiment [4] was “inactive” each time. Besides, the activity change, negative = inhibition in experiment [3] is 4.89% (inactive). Moreover, the results for the max response in experiment [3] (setting [8]) and in experiment [3] (setting [9]) were 4.4% and 11%, respectively.
In the case of `Cc1cc(=O)c2c(O)cc(O)c(C)c2o1`, the Potency in experiment [1] was 25.1 µM (active). The Potency result in experiment [2], in experiment [6], in experiment [7] and in experiment [4] was “inactive” each time. Moreover, in experiment [3], the activity change, negative = inhibition is 14% (inactive). Further, the figures for the max response in experiment [3] (setting [8]) and in experiment [3] (setting [9]) were 5.24% and 21.1%, respectively.
As for `C[N+]1(C)CC(O)[C@H](C(=O)[O-])C1` (some centres undefined), the Potency entry in experiment [1], in experiment [6], in experiment [7] and in experiment [4] was “inactive” each time. In addition, in experiment [3], the activity change, negative = inhibition was 1.35% (inactive). Further, the max response was 0.129% in experiment [3] (setting [8]) and 0.467% in experiment [3] (setting [9]).
With `CCC(CO)NCCNC(CC)CO` (centres undefined), the Potency entry in experiment [1], in experiment [6] and in experiment [4] was “inactive” throughout. For the same compound, the activity change, negative = inhibition in experiment [3] was -3.77% (inactive). Further, the max response was found to be 8.09% in experiment [3] (setting [8]) and 6.63% in experiment [3] (setting [9]).
With `CC(=O)OC1C=C[C@]2(C)C(CC(OC(C)=O)[C@@]3(C)C4=CC(=O)OC(c5ccoc5)[C@]4(C)CCC23)C1(C)C` (some centres undefined), the Potency entry in experiment [1], in experiment [6], in experiment [7] and in experiment [4] was “inactive” each time. Besides, the Potency in experiment [2] was 12.6 µM (active). In experiment [3], the activity change, negative = inhibition is -0.882% (inactive). Besides, the max response in experiment [3] (setting [8]) was -3.66%; in experiment [3] (setting [9]), 1.1%.
Take `CNC1C(O)[C@@H]2OC(O[C@@H]3C(O)C(O)C(N)C[C@H]3N)C(N)C[C@H]2O[C@H]1O[C@@H]1OC(CO)C(N)C(O)C1O` (some centres undefined): the Potency entry in experiment [1], in experiment [6] and in experiment [4] was “inactive” in each case. Moreover, the activity change, negative = inhibition in experiment [3] was 6.47% (inactive). The max response came to 16.9% in experiment [3] (setting [8]) and 24.6% in experiment [3] (setting [9]).
Turning to `CON`, the Potency entry in experiment [1], in experiment [6] and in experiment [4] was “inactive” throughout. Also, the activity change, negative = inhibition in experiment [3] is 4.31% (inactive). Also, the values for the max response in experiment [3] (setting [8]) and in experiment [3] (setting [9]) were 12.5% and 21.6%, respectively.
As to `CC(=O)NC(CCC(=O)O)C(=O)O` (centres undefined), the Potency result in experiment [1], in experiment [6] and in experiment [4] was “inactive” in each case. Also, the activity change, negative = inhibition in experiment [3] was 11.4% (inactive). For the same compound, the max response in experiment [3] (setting [8]) is 14.5%; in experiment [3] (setting [9]) it was 27.6%.
For `Nc1nc2c(c(=O)[nH]1)N(C=O)C(CNc1ccc(C(=O)NC(CCC(=O)O)C(=O)O)cc1)CN2` (centres undefined), the Potency result in experiment [1], in experiment [6] and in experiment [4] was “inactive” each time. For the same compound, in experiment [3], the activity change, negative = inhibition is 6.17% (inactive). The max response amounted to 17.6% in experiment [3] (setting [8]) and 27.2% in experiment [3] (setting [9]).
Regarding `O=C1CC(c2ccc(O)c(O)c2)Oc2cc(O)cc(O)c21` (centres undefined), the Potency in experiment [1] was 39.8 µM (active). Further, the Potency entry in experiment [2], in experiment [6], in experiment [7] and in experiment [4] was “inactive” throughout. Further, the activity change, negative = inhibition in experiment [3] is 17.7% (inactive). Also, the max response in experiment [3] (setting [8]) was -10.3%; in experiment [3] (setting [9]), 9.21%.
Turning to `OC/C=C/c1ccc(O)c(O)c1`, the Potency in experiment [1] is 15.8 µM (active). For the same compound, the Potency result in experiment [2], in experiment [6], in experiment [7] and in experiment [4] was “inactive” in each case. Further, the activity change, negative = inhibition in experiment [3] is 8.76% (inactive). Besides, the values for the max response in experiment [3] (setting [8]) and in experiment [3] (setting [9]) were 13.5% and 23.8%, respectively.
